Measurements taken from ChEMBL document CHEMBL3988442, “University of Dundee, Small-Polar-MMV Screening Library” (2021).
For some of these results: Results with a measured potency or affinity are listed apart.

Assays:
Design in all cases: scale not given: direction of the effect not stated beside the values
[1] = molecular target: Protein translocase subunit SecA (Escherichia coli (strain K12)) (UniProt P10408); assay: Assay to Identify E. coli SecA ATPase Inhibitors; type: functional; conditions: 30 µM
Sequence of Protein translocase subunit SecA (Escherichia coli (strain K12)) (P10408 whole entry): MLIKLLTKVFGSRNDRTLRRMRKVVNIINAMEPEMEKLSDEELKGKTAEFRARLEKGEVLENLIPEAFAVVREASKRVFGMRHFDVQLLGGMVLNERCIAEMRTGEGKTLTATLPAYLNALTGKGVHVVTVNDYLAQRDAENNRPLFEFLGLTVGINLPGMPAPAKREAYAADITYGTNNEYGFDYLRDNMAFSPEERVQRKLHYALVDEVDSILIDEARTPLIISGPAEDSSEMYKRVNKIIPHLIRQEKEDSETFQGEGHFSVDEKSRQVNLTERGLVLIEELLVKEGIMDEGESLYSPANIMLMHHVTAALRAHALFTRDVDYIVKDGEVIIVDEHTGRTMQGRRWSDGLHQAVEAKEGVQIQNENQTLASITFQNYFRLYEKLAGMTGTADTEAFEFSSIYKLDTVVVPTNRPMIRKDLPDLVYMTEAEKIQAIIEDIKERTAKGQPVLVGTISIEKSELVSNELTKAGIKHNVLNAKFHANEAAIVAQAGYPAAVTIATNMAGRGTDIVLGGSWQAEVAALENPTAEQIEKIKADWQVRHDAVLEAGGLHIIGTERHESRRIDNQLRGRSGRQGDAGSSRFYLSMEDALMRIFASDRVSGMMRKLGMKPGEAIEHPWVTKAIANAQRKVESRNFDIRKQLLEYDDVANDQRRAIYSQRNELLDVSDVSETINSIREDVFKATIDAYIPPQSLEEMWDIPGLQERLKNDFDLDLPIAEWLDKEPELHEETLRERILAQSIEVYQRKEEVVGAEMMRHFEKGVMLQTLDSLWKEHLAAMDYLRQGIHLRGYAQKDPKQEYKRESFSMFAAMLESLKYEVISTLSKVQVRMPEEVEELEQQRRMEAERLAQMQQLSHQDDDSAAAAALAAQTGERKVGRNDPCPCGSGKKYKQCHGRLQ

[2] = molecular target: T1, Ubiquitin-activating enzyme e1, putative (Leishmania donovani (strain BPK282A1)) (UniProt E9BSI1); assay: Leishmania donovani Ubiquitin Activating Enzyme (LdE1); type: functional; conditions: 30 µM
T1 sequence (whole entry): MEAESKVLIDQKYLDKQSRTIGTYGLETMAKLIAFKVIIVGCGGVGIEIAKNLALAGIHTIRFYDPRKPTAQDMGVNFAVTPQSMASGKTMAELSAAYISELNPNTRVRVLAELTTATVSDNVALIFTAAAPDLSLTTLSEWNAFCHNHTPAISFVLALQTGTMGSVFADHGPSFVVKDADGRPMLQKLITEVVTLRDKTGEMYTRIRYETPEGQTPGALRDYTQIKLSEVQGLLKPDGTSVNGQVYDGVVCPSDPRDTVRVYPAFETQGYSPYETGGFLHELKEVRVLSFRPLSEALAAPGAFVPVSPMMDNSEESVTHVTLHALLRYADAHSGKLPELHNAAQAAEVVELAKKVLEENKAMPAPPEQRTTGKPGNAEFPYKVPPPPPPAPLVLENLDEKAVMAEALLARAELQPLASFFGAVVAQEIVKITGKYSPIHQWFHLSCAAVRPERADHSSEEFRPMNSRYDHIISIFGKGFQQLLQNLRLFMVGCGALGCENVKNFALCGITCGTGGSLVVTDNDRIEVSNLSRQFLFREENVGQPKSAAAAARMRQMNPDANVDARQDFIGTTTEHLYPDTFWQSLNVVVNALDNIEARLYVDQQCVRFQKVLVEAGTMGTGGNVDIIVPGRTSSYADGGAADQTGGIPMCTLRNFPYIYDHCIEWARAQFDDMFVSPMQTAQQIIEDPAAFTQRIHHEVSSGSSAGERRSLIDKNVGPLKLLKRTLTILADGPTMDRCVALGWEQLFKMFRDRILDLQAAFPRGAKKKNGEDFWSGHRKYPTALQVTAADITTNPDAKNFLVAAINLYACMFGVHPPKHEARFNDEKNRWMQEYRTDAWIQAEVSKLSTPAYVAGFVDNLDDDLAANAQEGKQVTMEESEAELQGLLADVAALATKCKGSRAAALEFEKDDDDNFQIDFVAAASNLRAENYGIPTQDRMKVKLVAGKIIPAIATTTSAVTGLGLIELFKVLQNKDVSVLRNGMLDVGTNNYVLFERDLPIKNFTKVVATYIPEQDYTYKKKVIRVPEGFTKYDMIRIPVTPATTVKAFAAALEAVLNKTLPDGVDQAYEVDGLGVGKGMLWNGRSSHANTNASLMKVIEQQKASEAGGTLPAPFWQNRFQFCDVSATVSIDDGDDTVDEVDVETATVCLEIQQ

[3] = molecular target: AMP-activated protein kinase, AMPK (Homo sapiens) (UniProt P54646+O43741+P54619+Q9UGJ0+Q9Y478+Q13131+Q9UGI9); assay: AMP-dependent Kinase enzyme assay. An in vitro enzyme assay that detects ADP turnover that is directly proportional to AMPK activity. This uses naive AMPK that is activated during the assay with MK-8722; type: functional; conditions: 30 µM
[4] = molecular target: Sialic acid-binding Ig-like lectin 9 (Homo sapiens) (UniProt Q9Y336); assay: Hs-Siglec9 ALPHAscreen SOP 20170721; conditions: 10 µM
Sequence of Sialic acid-binding Ig-like lectin 9 (Homo sapiens) (Q9Y336 whole entry): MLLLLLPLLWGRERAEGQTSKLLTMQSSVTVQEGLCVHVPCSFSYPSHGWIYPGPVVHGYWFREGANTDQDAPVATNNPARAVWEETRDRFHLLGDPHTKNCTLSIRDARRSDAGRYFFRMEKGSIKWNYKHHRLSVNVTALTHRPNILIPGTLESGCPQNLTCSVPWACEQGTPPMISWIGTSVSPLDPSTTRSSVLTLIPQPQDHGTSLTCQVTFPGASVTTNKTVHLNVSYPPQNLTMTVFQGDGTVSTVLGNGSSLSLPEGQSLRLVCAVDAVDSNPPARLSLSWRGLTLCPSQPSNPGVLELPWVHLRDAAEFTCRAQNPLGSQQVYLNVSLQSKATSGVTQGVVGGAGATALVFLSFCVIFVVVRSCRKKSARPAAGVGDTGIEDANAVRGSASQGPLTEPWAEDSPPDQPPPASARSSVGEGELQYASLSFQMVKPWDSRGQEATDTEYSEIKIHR

[5] = tested on: Trypanosoma cruzi; assay: Trypanosoma cruzi phosphomannomutase and mannose-1-phosphate guanylyltransferase assay; type: functional; conditions: 10 µM
[6] = molecular target: T2, Arginase-2, mitochondrial (Homo sapiens) (UniProt P78540); assay: in vitro enzyme assay to detect the production of urea directly proportional to the activity of Arginase II; type: functional; conditions: 33.3 µM; further: in the data most compounds retested in dose-response had high values
T2 sequence (whole entry): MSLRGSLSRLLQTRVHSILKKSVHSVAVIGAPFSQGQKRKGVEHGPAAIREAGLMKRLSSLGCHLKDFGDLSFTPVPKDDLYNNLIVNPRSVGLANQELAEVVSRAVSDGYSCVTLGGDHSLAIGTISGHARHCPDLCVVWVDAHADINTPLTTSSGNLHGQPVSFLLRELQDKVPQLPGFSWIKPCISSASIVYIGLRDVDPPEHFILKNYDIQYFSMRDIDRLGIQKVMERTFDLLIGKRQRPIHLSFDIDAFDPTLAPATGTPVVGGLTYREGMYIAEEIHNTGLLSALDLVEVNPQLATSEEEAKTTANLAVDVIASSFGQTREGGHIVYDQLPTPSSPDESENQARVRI

[7] = molecular target: T3, Proteasome subunit beta (Trypanosoma cruzi) (UniProt O96673); assay: Trypanosoma cruzi proteasome chymotrypsin-like activity (TcProtChymo) assay.; further: in the data most compounds retested in dose-response had high values; type: functional; conditions: 9.37 µM
T3 sequence (whole entry): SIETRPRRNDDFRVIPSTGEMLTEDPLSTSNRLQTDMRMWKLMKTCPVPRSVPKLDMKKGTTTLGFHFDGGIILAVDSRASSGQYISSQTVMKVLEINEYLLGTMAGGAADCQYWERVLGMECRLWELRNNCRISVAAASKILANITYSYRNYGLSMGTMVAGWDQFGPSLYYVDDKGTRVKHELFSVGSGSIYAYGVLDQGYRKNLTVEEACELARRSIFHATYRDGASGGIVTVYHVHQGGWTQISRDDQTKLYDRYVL

[8] = organism: Homo sapiens; assay: To identify inhibition of the IFN signalling (Jak-Stat) pathway via expression of an eGFP reporter gene under the control of an IFN-stimulated response element (ISRE) containing MxA promoter.; type: functional; conditions: 30 µM
[9] = molecular target: T4, Tyrosyl-tRNA synthetase, putative (Trypanosoma cruzi (strain CL Brener)) (UniProt Q4DSP6); assay: Trypanosoma cruzi tyrosyl tRNA synthetase (TcYRS) _High Tyrosine SOP; type: functional; conditions: 30 µM; further: in the data most compounds retested in dose-response had high values
T4 sequence (whole entry): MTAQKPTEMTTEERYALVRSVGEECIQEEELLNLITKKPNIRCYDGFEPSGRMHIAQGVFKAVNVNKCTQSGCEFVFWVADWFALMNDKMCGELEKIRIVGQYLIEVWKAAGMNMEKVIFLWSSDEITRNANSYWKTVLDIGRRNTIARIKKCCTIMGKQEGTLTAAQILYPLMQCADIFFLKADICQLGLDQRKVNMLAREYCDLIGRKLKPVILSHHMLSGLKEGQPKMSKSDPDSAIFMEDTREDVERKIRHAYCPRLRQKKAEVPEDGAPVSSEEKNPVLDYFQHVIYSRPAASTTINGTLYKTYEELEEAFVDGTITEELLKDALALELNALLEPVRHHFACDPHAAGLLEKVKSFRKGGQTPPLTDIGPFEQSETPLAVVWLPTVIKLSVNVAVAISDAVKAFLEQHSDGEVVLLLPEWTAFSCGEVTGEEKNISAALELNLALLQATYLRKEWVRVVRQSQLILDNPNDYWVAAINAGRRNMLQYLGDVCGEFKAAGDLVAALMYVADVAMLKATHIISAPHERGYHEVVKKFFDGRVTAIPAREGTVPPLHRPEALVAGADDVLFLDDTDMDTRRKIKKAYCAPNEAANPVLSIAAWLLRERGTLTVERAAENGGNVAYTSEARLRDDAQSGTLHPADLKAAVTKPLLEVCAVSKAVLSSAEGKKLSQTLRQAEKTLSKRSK

[10] = molecular target: T4, Tyrosyl-tRNA synthetase, putative (Trypanosoma cruzi (strain CL Brener)); assay: Trypanosoma cruzi tyrosyl tRNA synthetase (TcYRS) SOP; type: functional; conditions: 30 µM
[11] = molecular target: Chromo domain-containing protein 1 (Saccharomyces cerevisiae (strain ATCC 204508 / S288c) (Baker's yeast)) (UniProt P32657); assay: ScCHD-1 Enzyme Inhibition Assay; type: functional; conditions: 30 µM; further: in the data most compounds retested in dose-response had high values
Sequence of Chromo domain-containing protein 1 (Saccharomyces cerevisiae (strain ATCC 204508 / S288c) (Baker's yeast)) (P32657 whole entry, the tested form may be a part): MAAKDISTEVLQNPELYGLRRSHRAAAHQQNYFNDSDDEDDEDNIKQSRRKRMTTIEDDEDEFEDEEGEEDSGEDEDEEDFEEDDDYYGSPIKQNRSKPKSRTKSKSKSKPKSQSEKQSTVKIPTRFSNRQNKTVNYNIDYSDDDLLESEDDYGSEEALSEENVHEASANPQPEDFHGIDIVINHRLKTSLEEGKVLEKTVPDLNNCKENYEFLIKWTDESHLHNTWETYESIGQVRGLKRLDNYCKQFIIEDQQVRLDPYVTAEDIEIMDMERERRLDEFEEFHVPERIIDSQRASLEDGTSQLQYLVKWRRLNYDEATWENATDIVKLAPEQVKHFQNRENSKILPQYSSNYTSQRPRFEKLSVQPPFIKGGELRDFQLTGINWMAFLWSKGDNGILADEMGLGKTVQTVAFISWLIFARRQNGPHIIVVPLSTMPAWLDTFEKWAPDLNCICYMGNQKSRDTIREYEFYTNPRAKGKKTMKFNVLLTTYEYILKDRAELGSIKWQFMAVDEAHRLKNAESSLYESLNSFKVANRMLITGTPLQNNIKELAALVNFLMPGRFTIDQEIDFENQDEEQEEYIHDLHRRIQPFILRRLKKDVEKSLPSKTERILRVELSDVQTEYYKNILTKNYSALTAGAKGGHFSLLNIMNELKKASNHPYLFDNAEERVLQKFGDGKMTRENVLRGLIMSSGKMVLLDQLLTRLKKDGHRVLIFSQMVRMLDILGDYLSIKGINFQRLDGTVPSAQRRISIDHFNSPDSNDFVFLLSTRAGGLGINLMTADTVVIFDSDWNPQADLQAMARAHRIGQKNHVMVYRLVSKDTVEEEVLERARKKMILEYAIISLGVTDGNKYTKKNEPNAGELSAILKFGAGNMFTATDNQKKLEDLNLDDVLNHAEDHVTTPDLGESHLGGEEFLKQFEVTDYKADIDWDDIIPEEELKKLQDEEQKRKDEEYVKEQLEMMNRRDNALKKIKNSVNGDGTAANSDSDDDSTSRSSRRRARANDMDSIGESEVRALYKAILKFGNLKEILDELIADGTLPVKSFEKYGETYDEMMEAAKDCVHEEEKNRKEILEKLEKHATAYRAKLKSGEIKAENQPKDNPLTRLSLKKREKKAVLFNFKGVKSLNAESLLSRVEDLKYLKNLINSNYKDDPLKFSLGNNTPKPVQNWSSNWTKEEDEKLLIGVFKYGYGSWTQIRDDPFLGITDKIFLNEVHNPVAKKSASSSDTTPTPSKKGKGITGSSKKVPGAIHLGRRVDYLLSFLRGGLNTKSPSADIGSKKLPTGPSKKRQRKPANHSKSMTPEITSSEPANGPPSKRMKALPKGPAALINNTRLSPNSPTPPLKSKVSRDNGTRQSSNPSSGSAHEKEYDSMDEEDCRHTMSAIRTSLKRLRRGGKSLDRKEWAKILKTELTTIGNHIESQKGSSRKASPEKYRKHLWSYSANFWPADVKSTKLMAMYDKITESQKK

Row | Structure (SMILES) | Percent Effect [1] [%] | Percent Effect [2] [%] | Percent Effect [3] [%] | Percent Effect [4] [%] | Percent Effect [5] [%] | Percent Effect [6] [%] | Percent Effect [7] [%] | Percent Effect [8] [%] | Percent Effect [9] [%] | Percent Effect [10] [%] | Percent Effect [11] [%]
1 | COc1cc(CNCc2ccc(C(C)O)cc2)cc2c1OCO2 (stereo not given) | -4.95 | 18.9 | 2.1 | 10.4 | 8.45 | 0.185 | 20.8 | 15.6 | 9.9 | 28.1 | -9.5
2 | CN(C)[C@@H]1CCN(C(=O)NC2CCCC2)[C@H]1Cc1cnn(C)c1 | -4.9 | 2.67 | -90.2 | 5.44 | -0.197 | 2.1 | 7.84 | -0.845 | 1.06 | -3.85 | 1.31
3 | Cc1nc(CNC(=O)NCCc2ccc(N(C)C)cc2)cs1 | -4.53 | 10.8 | 6.12 | 13.5 | 1.23 | -5.61 | -1.98 | -15.3 | 9.36 | 18.5 | -10.4
4 | Cn1cccc1C(=O)NCc1cnc2n1CCN(C(=O)N1CCCC1)C2 | -5.97 | 16 | -1.93 | 4.39 | 6.18 | -45 | 7.86 | 3.79 | 2.08 | 12.5 | -6.82
5 | CN(C(=O)C1CSCN1S(=O)(=O)c1ccc(F)cc1)C1CC1 (stereo not given) | -6.46 | 0 | -0.918 | 1.18 | -5.57 | -2.73 | 6.27 | -19.6 | 3.23 | 11.1 | 0.714
6 | NC(=O)NCC(=O)N1C[C@H]2CC[C@@H]1CN(Cc1ccccc1)C2 | -4.49 | 5.48 | 6.44 | -9.32 | -0.979 | -6.82 | 11.4 | -13.6 | 6.45 | 7.5 | -5.72
7 | Cc1nc(NC(=O)CNC(=O)c2c(F)cccc2Cl)n[nH]1 | -5.26 | 13.2 | 2.15 | 2.44 | 3.21 | -3.55 | 9.11 | 3.8 | 1.06 | 7.79 | -1.65
8 | CCC(=O)N1CCCC(c2cc(Nc3ncccn3)nc(C)n2)C1 (stereo not given) | -3.27 | 1.35 | 13.2 | -0.199 | -1.58 | -5.8 | 10.6 | -1.71 | 6.45 | 11.7 | -6.06
9 | CCSc1ccc(C(=O)Nc2c(C)nn(C(C)C)c2C)cn1 | -9.54 | -2.74 | 1.71 | -2.98 | -0.198 | -1.2 | 4.71 | 20.2 | 0 | 1.24 | -2.1
10 | CSCc1cccc(S(=O)(=O)NCCCn2ccnc2)c1 | -5.68 | -23.4 | -1.48 | 6.2 | 1.67 | -6.9 | 2.16 | 2.79 | 7.53 | 21 | -1.53
11 | CN(CCO)Cc1nnc(C2CCN(C(=O)c3cccnc3)CC2)n1C | -3.37 | 16 | -6.42 | 14.9 | 5.75 | 4.69 | 6.97 | 4.06 | 6.01 | 16.1 | -7.14
12 | CCc1csc(C2CCCN(C(=O)C3=NN(CC)C(=O)CC3)C2)n1 (stereo not given) | -3.73 | 7.79 | -3.68 | 5.23 | 6.37 | 2.13 | -5.07 | 11.1 | 4.85 | 12.2 | -7.52
13 | Cn1cccc1C(CNC(=O)c1ccc(F)cc1F)N1CCCCCC1 (stereo not given) | -3.52 | 15.6 | -9.64 | -10.9 | 6.21 | -3.23 | 17.9 | 11 | 8.47 | 21.8 | -12.6
14 | COc1ccc(CN2CCn3cc(Cn4cccn4)nc3C2)cc1 | -0.217 | 5.2 | 5.77 | -3.88 | -5.03 | -3.23 | 9.4 | -15 | 5.29 | -8.97 | -4.7
15 | Cc1ccc([C@@H]2CN(S(=O)(=O)N(C)C)C[C@H]2N(C)C)cc1 | -5.32 | 13.5 | -7.05 | 37 | 3.42 | 45.9 | 8.84 | -3.64 | 4.3 | 11.1 | -14.3
16 | Cc1cccc(CNC(=O)CNc2cc(CO)ccc2Cl)c1 | -6.11 | 2.63 | 4.86 | -0.518 | -1.27 | 1.18 | 11 | -4.91 | 4.25 | 7.79 | -2.84
17 | O=C(c1ccc(Br)o1)N1CCCCC1Cn1cccn1 (stereo not given) | -1.08 | 2.7 | -1.88 | 12.6 | 0.279 | 0.924 | 15.3 | 18.2 | 0.99 | 3.66 | 0.762
18 | c1ccc2oc(N3CCCCC3Cn3cncn3)nc2c1 (stereo not given) | -9.23 | 18.9 | -13.5 | 28.6 | 11.4 | -2.4 | 2.69 | 1.84 | 7.92 | 25.6 | -5.86
19 | Cc1cnn(C2CCCN(C(=O)CCCOc3cccc(F)c3)C2)c1 (stereo not given) | -4.89 | -1.27 | 42.4 | 2.93 | 0.513 | 4.52 | 0 | 3.38 | -3.12 | -5.06 | -28.9
20 | Cc1ccc2c(c1)CCC21CCN(C(=O)CO)CC1 | -2.81 | 5.2 | -0.185 | 17.2 | 6.79 | -20.7 | 12.8 | 15.4 | 4.3 | 6.17 | -7.19
